The record followed here is paper PMC4336329 (PLoS ONE, 2015).

About 14,000 (4.5%) of roughly 310,000 compounds showed an effect of 50% or more. Effects have a minus sign here. The entries come from a sample that favours strong results as a whole.
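Note: peak tail current of the secondary pulse compared with the same well before compound.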

The target in this assay is human ether-à-go-go-related gene (hERG) potassium channel (human, UniProt Q12809). Nature of the assay: primary screen, population patch clamp on CHO cells stably expressing hERG; higher = less effect of the substance.
Chain of human ether-à-go-go-related gene (hERG) potassium channel (Q12809 whole entry, looked up): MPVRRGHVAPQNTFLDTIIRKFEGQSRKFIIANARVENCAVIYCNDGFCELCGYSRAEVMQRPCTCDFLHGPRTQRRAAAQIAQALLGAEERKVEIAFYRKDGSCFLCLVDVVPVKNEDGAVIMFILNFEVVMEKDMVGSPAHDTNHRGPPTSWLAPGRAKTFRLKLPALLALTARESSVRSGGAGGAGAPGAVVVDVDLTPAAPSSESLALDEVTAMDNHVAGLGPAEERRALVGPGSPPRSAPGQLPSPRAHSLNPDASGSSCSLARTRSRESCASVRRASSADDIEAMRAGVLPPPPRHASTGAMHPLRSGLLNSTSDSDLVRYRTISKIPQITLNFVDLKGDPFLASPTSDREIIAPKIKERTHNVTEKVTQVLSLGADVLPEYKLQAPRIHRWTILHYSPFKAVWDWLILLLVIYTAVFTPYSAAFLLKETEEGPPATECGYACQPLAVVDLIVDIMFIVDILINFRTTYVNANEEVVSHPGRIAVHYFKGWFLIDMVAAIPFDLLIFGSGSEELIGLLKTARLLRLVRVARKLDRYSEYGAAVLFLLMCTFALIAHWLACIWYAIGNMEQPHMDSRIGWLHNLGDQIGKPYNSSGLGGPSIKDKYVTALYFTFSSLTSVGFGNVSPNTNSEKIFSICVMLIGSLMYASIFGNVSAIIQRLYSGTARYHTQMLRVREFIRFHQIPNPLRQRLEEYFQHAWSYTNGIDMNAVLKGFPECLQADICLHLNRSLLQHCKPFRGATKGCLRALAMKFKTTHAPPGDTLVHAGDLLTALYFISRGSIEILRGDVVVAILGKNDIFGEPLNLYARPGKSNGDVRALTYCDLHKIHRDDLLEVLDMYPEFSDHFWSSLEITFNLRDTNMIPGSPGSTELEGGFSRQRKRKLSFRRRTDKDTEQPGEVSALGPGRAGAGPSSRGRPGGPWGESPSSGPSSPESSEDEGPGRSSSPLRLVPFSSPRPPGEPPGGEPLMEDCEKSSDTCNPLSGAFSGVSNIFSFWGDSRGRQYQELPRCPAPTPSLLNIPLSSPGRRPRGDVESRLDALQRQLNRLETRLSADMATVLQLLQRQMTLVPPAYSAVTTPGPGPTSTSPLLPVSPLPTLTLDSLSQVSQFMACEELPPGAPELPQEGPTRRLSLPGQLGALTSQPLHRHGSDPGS
For `O=C(O)/C=C\C(=O)O.c1ccc2c(c1)CC1CNCc3cccc(c31)S2` (centres unmarked), the “hERG current change (%, negative = inhibition) at 10uM” value is listed as -49.5%. As to `O=C(Nc1cc([N+](=O)[O-])ccc1Cl)C1CC1`, the “hERG current change (%, negative = inhibition) at 10uM” value is reported as 14.1%. Turning to `Oc1ccc(Cl)cc1CNCc1ccc(Cl)cc1`, the “hERG current change (%, negative = inhibition) at 10uM” value was -3.68%.

Regarding `Cc1cc(C)n2nc(C(=O)NCc3ccco3)cc2n1`, the “hERG current change (%, negative = inhibition) at 10uM” value stood at 10.4%. As to `CCOc1cc(/C=N/NC(=O)c2ccncc2)ccc1OS(C)(=O)=O`, the “hERG current change (%, negative = inhibition) at 10uM” value amounted to -3.33%. For the molecule `OCCC1CN(Cc2cc(F)ccc2-n2cccn2)CCN1Cc1ccc(F)cc1` (centres unmarked), the “hERG current change (%, negative = inhibition) at 10uM” value is reported as -62.5%.

For the molecule `CC1CCCN(c2c3c(nc4ccccc24)CCCC3)C1` (centres unmarked), the “hERG current change (%, negative = inhibition) at 10uM” value is listed as -65.2%. Turning to `CN1C(=O)c2ccccc2Sc2ccc(NC(=O)N3CCOCC3)cc21`, the “hERG current change (%, negative = inhibition) at 10uM” value was determined as -7.88%. For `Cc1cc2ccccc2n1CCNC(=O)C(C)(C)C`, the “hERG current change (%, negative = inhibition) at 10uM” value is given as 11.7%.

Regarding `O=C(CN1CCN(Cc2ccc(F)cc2)CC1)NCc1ccccc1`, the “hERG current change (%, negative = inhibition) at 10uM” value is given as -27.5%. Take `COc1cc(OC)cc(-c2nnc(SCc3cccc(C(=O)O)c3)o2)c1`: the “hERG current change (%, negative = inhibition) at 10uM” value was 8.29%.

On to `CCNC(=S)NC1CC2CCC(C1)N2Cc1ccccc1` (centres unmarked), for which the “hERG current change (%, negative = inhibition) at 10uM” value is reported as -20.3%.

In the case of `Cn1c(CC(=O)Nc2ccccc2F)nnc1SCC(=O)NC1CCCC1`, the “hERG current change (%, negative = inhibition) at 10uM” value was found to be 11%.

As to `O=C(NCc1ccccc1)C1CCCN1S(=O)(=O)c1ccc(Cl)cc1` (centres unmarked), the “hERG current change (%, negative = inhibition) at 10uM” value stood at -7.85%. In the case of `Br.CCOC(=O)Cn1c(=N)n(Cc2ccccc2)c2ccccc21` it was -34.6%; in that of `COC(=O)C1=C(C(=O)OC)[C@@H]2N(Cc3ccccc3)c3ccccc3[C@@]23C[C@@H](CO)N(C(=O)NC2CCCC2)C3=N1`, -9.18%; in that of `NCCNc1ccc([N+](=O)[O-])c2cccnc12`, 1.29%. In the case of `COc1cc(OC)cc(-c2nc(-c3ccccc3)no2)c1` it was 5.45%; in that of `Cc1ccc(C[n+]2c(-c3ccc(C)cc3)cc(-c3ccc(C)cc3)cc2-c2ccc(C)cc2)cc1.[O-][Cl+3]([O-])([O-])[O-]`, -75.6%.

As for `O=C(OCC(=O)N1CCc2ccccc2C1)c1cccnc1Cl`, the “hERG current change (%, negative = inhibition) at 10uM” value was -0.321%. On to `Cc1sc2ncnc(N3CCC(C(=O)NNC(=O)c4ccc(Cl)cc4)CC3)c2c1C`, for which the “hERG current change (%, negative = inhibition) at 10uM” value is listed as -11.2%. With `COC(=O)Cc1ccc(NC(C)=O)cc1`, the “hERG current change (%, negative = inhibition) at 10uM” value is 8.79%. Turning to `O=C(CN1CCNC(=O)C1)NCCc1ccc(Cl)cc1Cl`, the “hERG current change (%, negative = inhibition) at 10uM” value is reported as 1.45%. Take `O=C(CN(Cc1ccccc1)S(=O)(=O)c1ccc(Br)cc1)NCc1ccco1`: the “hERG current change (%, negative = inhibition) at 10uM” value is -51.6%. In the case of `O=C1NC(=O)N(c2cccc(Cl)c2)C(=O)/C1=C\c1ccc(Sc2nc3ccccc3[nH]2)o1` it was 13.9%. Turning to `COc1ccc(/C=C2\N=C(c3ccccc3)N(c3ccc(C(=O)O)cc3)C2=O)cc1OC`, the “hERG current change (%, negative = inhibition) at 10uM” value is on record as 6.76%. As to `Cc1onc(-c2ccccc2)c1C(=O)NCC(O)c1ccccc1` (centres unmarked), the “hERG current change (%, negative = inhibition) at 10uM” value was 5%. For the molecule `O=C1COc2ccc3ccccc3c21`, the “hERG current change (%, negative = inhibition) at 10uM” value is -4.35%. The same measure for `COCCn1c(SCC(=O)OCc2ccccc2)nc2c1c(=O)[nH]c(=O)n2C`: -25.6%. In the case of `CCOc1ccc(N2C(=O)CC(N3CCc4ccccc43)C2=O)cc1` (centres unmarked) it was -3.24%; in that of `CCOC(=O)C1(CCCc2ccccc2)CCN(Cc2cnn(C)c2)CC1`, -71.6%; in that of `Cc1ccc(S(=O)(=O)N2CCC(C(N)=O)CC2)cc1C(=O)NC1CCCCC1`, 18.9%. The same measure for `Cc1ccc2c(C(=O)CN3CC(C)CC(C)C3)c(C)[nH]c2c1` (centres unmarked): -51%; for `Cn1c(SCc2nc(-c3ccccc3)no2)nnc1-c1cccs1`: -2.11%; for `CCn1c(=O)c2c(cnn2C)c2ccccc21`: 2.58%.

Regarding `CC1CN(C(=O)/C(C#N)=C2\N=C(NC(=O)c3ccc(F)cc3)c3ccccc32)CC(C)O1` (centres unmarked), the “hERG current change (%, negative = inhibition) at 10uM” value came out at 14.1%.

On to `Cc1cc(N/N=C/c2c(O)ccc3ccccc23)nc(-c2ccccc2O)n1`, for which the “hERG current change (%, negative = inhibition) at 10uM” value is recorded as -3.98%.

With `C=CCn1c(SCC(=O)N(C)C2CCS(=O)(=O)C2)nnc1-c1ccccc1` (centres unmarked), the “hERG current change (%, negative = inhibition) at 10uM” value was 16.8%. The same measure for `O=C(C1=C[C@H](c2coc3ccccc3c2=O)C[C@H](OCc2ccc(CO)cc2)O1)N1CCOCC1`: -49.7%; for `COc1cccc(-c2cccc(NC(=O)C3CCN(C4CCC4)CC3)c2)c1`: -51.7%; for `CCN(CC(=O)NCc1cccs1)S(=O)(=O)c1ccc(F)cc1`: -85%. The same measure for `Cc1ccc(OCCCC(=O)Nc2ccc(S(=O)(=O)N3CCOCC3)cc2)cc1`: -25.7%. Turning to `Br.CCCn1c(=N)n(CC(=O)c2ccc([N+](=O)[O-])cc2)c2ccccc21`, the “hERG current change (%, negative = inhibition) at 10uM” value is given as -78.5%.

As to `O=[N+]([O-])c1ccc2c(c1)C(N1CCOCC1)/C(=C/COc1ccc(Cl)cc1Cl)O2` (centres unmarked), the “hERG current change (%, negative = inhibition) at 10uM” value was -1.06%.

Consider `CCc1ccc(NCc2ccc(OC)c(Cn3ccnc3)c2)cc1`, for which the “hERG current change (%, negative = inhibition) at 10uM” value is listed as -10.5%. As to `CCCOc1ccc(/C(O)=C2/C(=O)C(=O)N(CCCOC)C2c2cccnc2)cc1` (centres unmarked), the “hERG current change (%, negative = inhibition) at 10uM” value came out at -5.91%. As for `CC(=O)NCc1nnc2c3ccccc3c(-c3ccccc3)nn12`, the “hERG current change (%, negative = inhibition) at 10uM” value turned out to be -31.9%. For `Cn1nnc(NC(=O)c2ccc3ccccc3c2)n1`, the “hERG current change (%, negative = inhibition) at 10uM” value is reported as 5.99%. The same measure for `Cc1cnc(NC(=O)CN2CCN(c3ccccc3F)CC2)s1.Cl`: 12.2%; for `O=C(CCn1c(=O)oc2ccccc21)Nc1ccc(C(=O)O)cc1`: -45%.
